aSyn 5UTR act: Activators via SNCA 5'UTR binding, MLPCN; alpha-synuclein 5'UTR reporter, activators screen; activity score, % (tested at 7.5 µM), hits read low; hit rate 7.1% among 300,000; AID 1814, 2009; in the data active means activity score below about -60%
* = called active by the depositor. Not all results are given here.

How did COc1cc(C(c2c(C)[nH][nH]c2=O)c2c(C)[nH][nH]c2=O)ccc1OCc1ccc([N+](=O)[O-])cc1 do in these assays?
aSyn 5UTR act: -145.8*

How did Clc1ccc(-c2cn3cccnc3n2)cc1 do in these assays?
aSyn 5UTR act: -132.1*

How did O=C(CCSCc1ccccc1F)N1CCN(c2ccccn2)CC1 do in these assays?
aSyn 5UTR act: -78.1*

How did COc1ccc(C(=O)Nn2c(SCC(=O)NCc3ccco3)nc3ccccc3c2=O)cc1 do in these assays?
aSyn 5UTR act: 81.4

How did Cc1ccc2oc(-c3cccc(NC(=O)Cn4cnc5c(=O)n(C)c(=O)n(C)c54)c3)nc2c1 do in these assays?
aSyn 5UTR act: -118.7*

Results for COC(=O)c1sccc1NC(=O)c1ccc(C(C)C)cc1 ?
aSyn 5UTR act: -86.5*

How did Cc1ccc(C2=NN=C(NC(=O)CSc3nnc4c5ccccc5n(C)c4n3)SC2)cc1 do in these assays?
aSyn 5UTR act: -99.2*

Results for N#Cc1ccsc1NC(=O)CCc1ccccc1 ?
aSyn 5UTR act: -80.7*

How did COc1cc(SC)ccc1C(=O)Nc1ccc(Br)cn1 do in these assays?
aSyn 5UTR act: 100.8

How did Oc1ccc(O)c(-c2cnns2)c1 do in these assays?
aSyn 5UTR act: -70.5*

How did COc1ccc(NC(=O)Nc2ccccc2F)cc1Cl do in these assays?
aSyn 5UTR act: -184.1*

What do the screens show for `Oc1ccc(Cl)cc1-c1cc(-c2ccccc2)n[nH]1`?
aSyn 5UTR act: -99.2*

Results for CCOc1ccc(NC(=O)CSc2nccn2C)cc1 ?
aSyn 5UTR act: -64.9*

How did CC(C)(C)Cc1nnc(NC(=O)CSc2ccccc2)s1 do in these assays?
aSyn 5UTR act: -136.9*

Results for Cc1noc(C)c1COc1ccc(C(=O)Nc2ncccc2O)cc1 ?
aSyn 5UTR act: -66.6*

How did CCCCc1nc2cc(C(=O)NC(C)c3cnn(C)c3)ccc2o1 (configuration not stated) do in these assays?
aSyn 5UTR act: -77.4*

What do the screens show for `Fc1ccccc1-c1nc(-c2ccncc2)no1`?
aSyn 5UTR act: -115.9*

How did COc1ccc(OCc2csc(N)n2)cc1 do in these assays?
aSyn 5UTR act: -116.6*

What do the screens show for `CCOc1ccc(-c2c(=O)n(OCc3nc4ccccc4[nH]3)c3ccccc3[n+]2[O-])cc1`?
aSyn 5UTR act: -111.9*

How did Cn1cc([N+](=O)[O-])c(C(=O)Nc2nc(-c3ccc(Cl)cc3)cs2)n1 do in these assays?
aSyn 5UTR act: 62.8

What do the screens show for `Nc1c(C(=O)c2ccc(Cl)cc2)oc2ccccc12`?
aSyn 5UTR act: -111.1*

What do the screens show for `COc1cccc(C2Nc3ccccc3C(=O)N2c2ccc(F)cc2)c1O` (configuration not stated)?
aSyn 5UTR act: -98.7*

How did O=C(/C=C/c1ccc(Cl)cc1Cl)c1ccc[nH]1 do in these assays?
aSyn 5UTR act: -138.8*

How did CCOc1cc(CNc2ccc3c(c2)CCC3)ccc1O do in these assays?
aSyn 5UTR act: -118.6*

Results for Cc1ccn2c(NCc3ccccc3)c(-c3cccs3)nc2c1 ?
aSyn 5UTR act: -100.0*

How did COc1ccc(-c2oc3ccccc3c(=O)c2OC(C)=O)cc1 do in these assays?
aSyn 5UTR act: -174.0*

Results for Cc1cccc(NC(=O)Nc2cccc(C)n2)n1 ?
aSyn 5UTR act: -95.4*

Results for C(=C\c1nc(N2CCCCCC2)c2ccccc2n1)/c1ccccc1 ?
aSyn 5UTR act: -71.1*

Results for CCc1nnc(NC(=O)c2oc3cc(C)c(C)cc3c2C)s1 ?
aSyn 5UTR act: -102.0*

How did CC1=Nc2cc(C(=O)NCc3ccco3)ccc2Sc2ccc(C)cc21 do in these assays?
aSyn 5UTR act: 101.2

What do the screens show for `N/C(=N\OC(=O)c1cccs1)c1ccccc1`?
aSyn 5UTR act: -250.1*

How did O=C(N=Nc1c(O)n(C2OC(=O)c3ccccc32)c2ccccc12)c1ccco1 (configuration not stated) do in these assays?
aSyn 5UTR act: -109.5*

What do the screens show for `O=C(c1cc(COc2ccc(F)cc2F)on1)N1CCSCC1`?
aSyn 5UTR act: -117.5*

How did Cc1ccc(C(=O)Nc2ccc3c(c2)CCC3)o1 do in these assays?
aSyn 5UTR act: -134.4*

Results for CSc1ccccc1OCc1cc(C(=O)NC(C)c2cnn(C)c2)no1 (configuration not stated) ?
aSyn 5UTR act: -61.7*

What do the screens show for `O=C(NCCc1cccc(Cl)c1)c1cccnc1`?
aSyn 5UTR act: -84.2*

How did COc1ccc2[nH]c(=O)c(CNc3ccccc3)cc2c1 do in these assays?
aSyn 5UTR act: -167.3*

What do the screens show for `COc1cccc(NC(=O)Nc2cccs2)c1`?
aSyn 5UTR act: -80.4*

How did O=c1c(Cl)c(NCCCO)cnn1-c1nc2ccccc2[nH]1 do in these assays?
aSyn 5UTR act: -232.0*

What do the screens show for `Cc1csc(SCC(=O)c2c(N)n(C)c(=O)n(C)c2=O)n1`?
aSyn 5UTR act: -118.0*

Results for COc1cccc(-c2cc(C(=O)NCc3ccco3)no2)c1 ?
aSyn 5UTR act: -96.8*

What do the screens show for `O=C(NCCc1ccccc1)Nc1ccc2c(c1)OCO2`?
aSyn 5UTR act: -79.7*

Results for COc1cccc(NC(=O)c2ccc(NC(=O)C(C)C)cc2)c1 ?
aSyn 5UTR act: -114.6*

What do the screens show for `C/C(CC(=O)Nc1cc(C)ccn1)=N\NC(=O)COc1cccc(C)c1`?
aSyn 5UTR act: -110.4*

Results for NC(N)=NS(=O)(=O)c1ccc(N/C=C/C(=O)c2ccc(Cl)c(Cl)c2)cc1 ?
aSyn 5UTR act: -118.9*

How did [O-]/C(=C(\C(=S)Nc1ccccc1F)[n+]1ccccc1)c1ccc(-c2ccccc2)cc1 do in these assays?
aSyn 5UTR act: -71.5*

How did c1ccc(-c2nc3nc4ccccc4nc3n2Cc2ccco2)cc1 do in these assays?
aSyn 5UTR act: -106.3*

What do the screens show for `COc1cccc(Nc2nc(-c3sc(N)nc3C)cs2)c1`?
aSyn 5UTR act: -111.9*

How did Cc1ccc(C2Nc3ccccc3-c3nc4ccccc4n32)o1 (configuration not stated) do in these assays?
aSyn 5UTR act: -104.3*

What do the screens show for `Cc1nc2cc(Nc3nnc(-c4ccccc4)c4ccccc34)ccc2n1C`?
aSyn 5UTR act: -109.6*

How did O=C(NCCSCc1ccco1)Nc1cccc(Cl)c1 do in these assays?
aSyn 5UTR act: -125.6*

How did O=c1c2ccccc2nc(/C=C/c2c[nH]c3ccccc23)n1CCO do in these assays?
aSyn 5UTR act: -160.0*

Results for Cc1ccc(NC(=O)c2ccc(OC(=O)c3cc4ccccc4o3)cc2)cc1 ?
aSyn 5UTR act: -124.1*

How did CCCC1=[N+](CC(=O)c2ccccc2)CCn2c(C)ccc21 do in these assays?
aSyn 5UTR act: -74.3*

What do the screens show for `CC(=O)Nc1ncc(N=Nc2cccc(C(F)(F)F)c2)s1`?
aSyn 5UTR act: -78.5*

What do the screens show for `COCn1c(-c2ccc(OC)cc2)nc2ccccc21`?
aSyn 5UTR act: -191.9*

Results for COc1ccc2cc(C(=O)N3CCN(C)CC3)[nH]c2c1 ?
aSyn 5UTR act: -153.6*

Results for COCC(C)n1c(C)cc(C(=O)CSc2ncccn2)c1C (configuration not stated) ?
aSyn 5UTR act: -75.9*

How did Cc1ccc(NC(=O)Nc2cccc(C)n2)cc1 do in these assays?
aSyn 5UTR act: -75.8*

What do the screens show for `O=C(Nc1ccc(N2CCN(C(=O)c3ccccc3)CC2)cc1)c1ccc(Br)o1`?
aSyn 5UTR act: -69.4*

Results for CN1CCN(c2ccc(NC(=O)c3ccc([N+](=O)[O-])o3)cc2Cl)CC1 ?
aSyn 5UTR act: 60.5

What do the screens show for `COc1ccc2c(C)nc(Nc3nc(-c4ccccc4)cc(=O)[nH]3)nc2c1`?
aSyn 5UTR act: -635.1*

How did CCOC(=O)c1ccc(NC(=S)Nc2ccccc2)cc1 do in these assays?
aSyn 5UTR act: -146.6*

What do the screens show for `Cn1c(SCc2cccc(F)c2)nnc1-c1cnccn1`?
aSyn 5UTR act: -98.3*

How did Cc1ccc(S(=O)(=O)N2CCCCC2CCNC(=O)C(=O)Nc2ccccc2F)cc1 (configuration not stated) do in these assays?
aSyn 5UTR act: -148.4*

Results for CC(=O)c1cccc(NC(=S)NC(=O)c2ccc(Br)cc2)c1 ?
aSyn 5UTR act: -142.9*

What do the screens show for `CSc1ccccc1OCc1cc(C(=O)N[C@H]2CCCCNC2=O)no1`?
aSyn 5UTR act: -83.1*

Screening results (PubChem BioAssay)
